{"source": "PubChem BioAssay AID1006", "about": "(Sanford-Burnham Center for Chemical Genomics, 2008)", "note": "Hit rate of the full screen: of about 200,000 compounds, about 3,000 (1.5%) were called active.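 Rule for the calls: active = inhibition above about 50% when tested at 10 µM (limit read from the data); inactive = the rest.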 What follows is part of a selection rich in actives, with near analogues and random picks from the rest."}
{"target": "Luciferin 4-monooxygenase (Photinus pyralis) (UniProt P08659)", "sequence (P08659 whole entry, looked up)": "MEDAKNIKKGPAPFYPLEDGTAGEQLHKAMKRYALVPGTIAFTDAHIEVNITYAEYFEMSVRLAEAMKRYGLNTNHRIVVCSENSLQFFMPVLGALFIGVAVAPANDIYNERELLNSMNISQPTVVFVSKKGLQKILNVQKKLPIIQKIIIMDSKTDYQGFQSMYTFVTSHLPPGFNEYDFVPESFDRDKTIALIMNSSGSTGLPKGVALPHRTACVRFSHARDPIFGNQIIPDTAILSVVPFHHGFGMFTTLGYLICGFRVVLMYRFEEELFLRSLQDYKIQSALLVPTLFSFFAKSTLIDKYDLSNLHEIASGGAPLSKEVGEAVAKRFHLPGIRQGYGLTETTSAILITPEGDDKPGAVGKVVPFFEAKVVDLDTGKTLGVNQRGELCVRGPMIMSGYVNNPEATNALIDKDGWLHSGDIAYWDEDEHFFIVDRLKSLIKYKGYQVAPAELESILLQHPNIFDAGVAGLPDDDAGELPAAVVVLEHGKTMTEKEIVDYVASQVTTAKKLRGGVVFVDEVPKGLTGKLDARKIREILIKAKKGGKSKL", "assay": "firefly luciferase enzyme inhibitors, primary screen, artefact control for luciferase-based inhibitor screens, biochemical, luminescence, ATPLite (AID 1006)", "conditions": "10 min, at 10 µM, stronger effect = higher value"}
{"smiles": "COc1cc(SC)ccc1C(=O)NCCOc1ccccc1Cl", "inhibition": "-0.8% (inactive)"}
{"smiles": "Cc1ccc(Cn2ccc(NC(=O)c3cc(C(C)C)on3)n2)cc1", "inhibition": "0% (inactive)"}
{"smiles": "COc1ccc(-c2nc(SCC(=O)N3CCOCC3)n[nH]2)cc1", "inhibition": "9.9% (inactive)"}
{"smiles": "Nc1ccc(-c2nnc(-c3ccc(-c4ccccc4)cc3)o2)cc1", "inhibition": "3.7% (inactive)"}
{"smiles": "CSCc1ccc(C(=O)Nc2cc(C)cc(C)c2)cc1", "inhibition": "77.9% (active)"}
{"smiles": "CNC(=O)NC(=O)C(OC(=O)c1cccc(S(=O)(=O)N2CCCCC2)c1)c1ccccc1", "note": "(stereo unspecified)", "inhibition": "-3.2% (inactive)"}
{"smiles": "Nc1c(NCCc2ccccc2)c2ccccc2oc1=O", "inhibition": "-4% (inactive)"}
{"smiles": "Cc1c(NC(=O)CCC2CCCCC2)cc(C(=O)N2CCOCC2)cc1[N+](=O)[O-]", "inhibition": "-6.5% (inactive)"}
{"smiles": "O=C(CCC(=O)Nc1ccccc1)N/N=C/c1ccccc1F", "inhibition": "-1.2% (inactive)"}
{"smiles": "COc1cccc(C(=O)Nc2cccnc2)c1OC", "inhibition": "-1.1% (inactive)"}
{"smiles": "CCc1cc2c(=O)c(-c3nc4ccccc4n3C)c(CCCC(=O)O)oc2cc1OC(=O)C(C)(C)C", "inhibition": "2.4% (inactive)"}
{"smiles": "CCN(CC)C(=O)c1ccc(O)c(OC)c1", "inhibition": "-4% (inactive)"}
{"smiles": "CC1CC(C)CN(S(=O)(=O)c2ccc(C(=O)NN3CCOCC3)cc2)C1", "note": "(stereo unspecified)", "inhibition": "0.2% (inactive)"}
{"smiles": "CCC1C/C(=C/c2cccs2)C(=O)/C(=C/c2cccs2)C1", "note": "(stereo unspecified)", "inhibition": "-5.8% (inactive)"}
{"smiles": "CCOC(=O)c1nn(-c2ccccc2F)c2nc(Nc3ccccc3)cc(=O)n12", "inhibition": "-2.4% (inactive)"}
{"smiles": "CCOc1ccc2nc(Nc3nc4ccc(NC(C)=O)cc4s3)sc2c1", "inhibition": "8.7% (inactive)"}
{"smiles": "CS(=O)(=O)c1ccc2c(c1)SC1=NC(=O)/C(=C/c3ccco3)C(=N)N12", "inhibition": "13.2% (inactive)"}
{"smiles": "COc1ccc(C(=O)NC2CCN(C(=S)Nc3ccccc3)CC2)cc1", "inhibition": "-7.5% (inactive)"}
{"smiles": "O=C(Nc1nnc(C2CC2)s1)c1ccccn1", "inhibition": "63.4% (active)"}
{"smiles": "O=c1[nH]c(CCl)nc2cc(-c3ccc(Cl)cc3)sc12", "inhibition": "93.3% (active)"}
{"smiles": "CC(C)c1nc(-c2ccccn2)no1", "inhibition": "-5.3% (inactive)"}
{"smiles": "CCOc1ccc2nc(N3CCCN(C(=O)Nc4ccccc4C)CC3)c(C#N)cc2c1", "inhibition": "-2% (inactive)"}
{"smiles": "CCCCOc1ccc(N(CC(=O)NC(C)C)C(=O)CCC(=O)Nc2ccccn2)cc1", "inhibition": "-9.9% (inactive)"}
{"smiles": "COc1ccc(NC(=S)N2N=CCC2c2ccccc2)cc1", "note": "(stereo unspecified)", "inhibition": "65.3% (active)"}
{"smiles": "CC(C)=CCN1CCN(Cc2ccc(Oc3ncccn3)cc2)CC1CCO", "note": "(stereo unspecified)", "inhibition": "-0.1% (inactive)"}
{"smiles": "COc1cccc(OCC(=O)Nc2ccccc2C(N)=O)c1", "inhibition": "59.2% (active)"}
{"smiles": "CCNc1nc(-c2cc3ccccc3o2)cs1", "inhibition": "64.9% (active)"}
{"smiles": "CN(C)CCCn1c(SCCN2C(=O)c3ccccc3C2=O)nc2ccccc2c1=O", "inhibition": "-5.8% (inactive)"}
{"smiles": "CC(C)C1Nc2c(C(=O)O)cccc2C(Nc2ccccc2C(=O)O)C1(C)C", "note": "(stereo unspecified)", "inhibition": "0.1% (inactive)"}
{"smiles": "CCn1nc(C)cc1C(=O)N1CCCC(C(=O)c2cccc(OC)c2)C1", "note": "(stereo unspecified)", "inhibition": "5.6% (inactive)"}
{"smiles": "CCOc1cc(NC(=O)c2ccccn2)c(OCC)cc1NC(=O)c1ccc(OC)cc1", "inhibition": "-2.9% (inactive)"}
{"smiles": "O=C(Nc1ccc(NC(=O)c2cccs2)cn1)c1ccco1", "inhibition": "83.2% (active)"}
{"smiles": "O=C(c1cncc(Br)c1)N1CCN(c2ccc([N+](=O)[O-])cc2)CC1", "inhibition": "-0.9% (inactive)"}
{"smiles": "C(=N\\Nc1ccc2ccccc2n1)/c1ccc2c(c1)OCO2", "inhibition": "87.4% (active)"}
{"smiles": "CC(C)CCC(C)NC(=O)c1ccc2nccnc2c1", "note": "(stereo unspecified)", "inhibition": "2.8% (inactive)"}
{"smiles": "Cc1ccc(SCCC(=O)Nc2cc(C)on2)cc1", "inhibition": "-4.4% (inactive)"}
{"smiles": "O=C(CC(=O)N/N=C\\c1cccc(Cl)c1Cl)NCc1ccccc1", "inhibition": "-7.3% (inactive)"}
{"smiles": "COc1cc(/C=N/NC(=O)c2cc(C)n(-c3ccc(F)cc3)c2C)cc(OC)c1O", "inhibition": "5.2% (inactive)"}
{"smiles": "CCn1cc(C(=O)Nc2cc(C)ccc2C)c(=O)c2ccc(C)nc21", "inhibition": "-5.1% (inactive)"}
{"smiles": "Brc1ccc2nc(N3CCCC3)sc2c1", "inhibition": "35.9% (inactive)"}
{"smiles": "CCOc1ccc2nc(NCCNC(=O)C(C)(C)C)c(C)cc2c1", "inhibition": "-2.6% (inactive)"}
{"smiles": "Cc1ccc(CN2CCN(Cc3ccc(OCCO)cc3)CC2CCO)o1", "note": "(stereo unspecified)", "inhibition": "-7% (inactive)"}
{"smiles": "COc1ccccc1/C=C/C1=NC(=C\\N(C)C)/C(=O)O1", "inhibition": "0.6% (inactive)"}
{"smiles": "Cc1cccc(NC(=O)CN2C(=O)c3ccccc3C2=O)c1C", "inhibition": "-4% (inactive)"}
{"smiles": "c1ccc(-n2nnnc2-c2cccnc2)cc1", "inhibition": "-0.4% (inactive)"}
{"smiles": "CC(C)n1c(-c2ccncc2)n[nH]c1=S", "inhibition": "-5.7% (inactive)"}
{"smiles": "CCOC(=O)C(C)Sc1nc2ccccc2c(=O)n1CC1CCCCC1", "note": "(stereo unspecified)", "inhibition": "1.4% (inactive)"}
{"smiles": "COc1ccc(-n2ncc3c(N4CCCc5ccccc54)ncnc32)cc1", "inhibition": "54.9% (active)"}
{"smiles": "Cc1ccc2nc(-c3ccncc3)cc(C(=O)Nc3ccc(OC(F)F)cc3)c2c1", "inhibition": "-8% (inactive)"}
{"smiles": "COc1cccc(C(=O)Nc2ccc(N3CCCC3)cc2)c1", "inhibition": "67.6% (active)"}
{"smiles": "O=C(Oc1ccccc1)c1ccc2nccnc2c1", "inhibition": "13.3% (inactive)"}
{"smiles": "COc1cc(CNC2CCCCC2)c(Br)cc1OC1CCCC1", "inhibition": "-3.7% (inactive)"}
{"smiles": "O=C(O)/C=C/c1ccc(OCCCF)cc1", "inhibition": "-2.5% (inactive)"}
{"smiles": "S=C(NCCc1ccccc1)N1CCCCC1", "inhibition": "9.6% (inactive)"}
{"smiles": "O=C(OC1CCOC1=O)c1ccc(-c2nc3ccccc3s2)s1", "note": "(stereo unspecified)", "inhibition": "91.4% (active)"}
{"smiles": "CN(C)/N=C/c1cn(-c2ccccc2)nc1-c1cccnc1", "inhibition": "5.7% (inactive)"}
{"smiles": "CCOC(=O)c1sc(NC(=O)CSc2nc(O)c(Cc3ccccc3)c(=O)[nH]2)nc1C", "inhibition": "72.8% (active)"}
{"smiles": "COc1ccccc1N=Cc1c(O)c2ccccc2oc1=O", "inhibition": "95.4% (active)"}
{"smiles": "Cc1ccccc1N1C(=O)C(Oc2ccc(Cl)cc2)C1CNCC1CCCO1", "note": "(stereo unspecified)", "inhibition": "-3.1% (inactive)"}
{"smiles": "Cc1ccc(C)c(NC(=S)NCC(c2cccnc2)N2CCOCC2)c1", "note": "(stereo unspecified)", "inhibition": "-5.6% (inactive)"}
{"smiles": "Cn1c(=NC(=O)C2CC2)sc2cc(F)cc(F)c21", "inhibition": "0.6% (inactive)"}
{"smiles": "COc1ccc(-c2cc3ccc(OCc4nn[nH]n4)cc3oc2=O)cc1", "inhibition": "81.4% (active)"}
{"smiles": "COc1ccc(C(=O)COC(=O)c2ccc3ccccc3n2)cc1", "inhibition": "19.4% (inactive)"}
{"smiles": "CCOC(=O)C1=C(CC)Nc2ccccc2N=C1N", "inhibition": "-6.8% (inactive)"}
{"smiles": "CN(C(=O)c1ccno1)c1nnc(-c2cccnc2)s1", "inhibition": "0.1% (inactive)"}
{"smiles": "Cc1nc2ccc(NC(=O)C(F)(F)F)cc2o1", "inhibition": "-2.2% (inactive)"}
{"smiles": "Cc1cc(C(=O)N/N=C/c2ccc(N3CCOCC3)cc2)c(C)o1", "inhibition": "50.7% (active)"}
{"smiles": "CC(=O)Nc1cccc(-c2nc3ccccc3s2)c1C", "inhibition": "52% (active)"}
{"smiles": "Cc1cc(C)cc(C(=O)N(CCc2ccccc2)C2=CC3CCC(C2)N3C)c1", "note": "(stereo unspecified)", "inhibition": "-2.2% (inactive)"}
{"smiles": "Fc1cccc(Cc2noc(CN3CCN(c4cnccn4)CC3)n2)c1", "inhibition": "-8.2% (inactive)"}
{"smiles": "Cc1ccc(-n2c(C)cc(C(=O)CN3C(=O)C(=O)N(C4CCCC4)C3=O)c2C)cc1", "inhibition": "-7.1% (inactive)"}
{"smiles": "COc1ccc(C(=O)NCC(=O)N/N=C/c2ccc([N+](=O)[O-])s2)cc1OC", "inhibition": "2.8% (inactive)"}
{"smiles": "O=C(Nc1ccccc1)c1ccc2c(c1)OCO2", "inhibition": "34.2% (inactive)"}
{"smiles": "Cc1ccc(-n2[nH]c(C)c(/C=N/NC(=O)c3cccc([N+](=O)[O-])c3)c2=O)cc1C", "inhibition": "94.9% (active)"}
{"smiles": "O=C(COC(=O)C1CCCCC1)Nc1ccc([N+](=O)[O-])cc1", "inhibition": "2.8% (inactive)"}
{"smiles": "NC(=O)Cc1ccc2sc(-c3ccccc3)nc2c1", "inhibition": "65.2% (active)"}
{"smiles": "CCOc1ccc(Nc2nc(Cl)nc(N3CCN(c4ccc(OC)cc4)CC3)n2)cc1", "inhibition": "-4.4% (inactive)"}
{"smiles": "Cc1ccnc(Nc2nc3ccccc3s2)n1", "inhibition": "34.9% (inactive)"}
{"smiles": "Cc1[nH]n(-c2ccccc2)c(=O)c1/C=N/NC(=O)c1ccoc1C", "inhibition": "20.6% (inactive)"}
{"smiles": "Cc1nc(N2CCOCC2)sc1C(=O)NN", "inhibition": "0.3% (inactive)"}
{"smiles": "CN(CCN1CCOCC1)Cc1nc(-c2ccc3c(c2)OCO3)no1", "inhibition": "-5.1% (inactive)"}
{"smiles": "Cc1ccccc1-n1nc(C)c2c1N=C1C(Cl)=CC(Cl)=CN1C2c1ccc(C(=O)O)cc1", "note": "(stereo unspecified)", "inhibition": "-0.1% (inactive)"}
{"smiles": "CCc1ccc2nc3sc(C(=O)Nc4nnc(CC)s4)c(N)c3cc2c1", "inhibition": "51.9% (active)"}
{"smiles": "O=C(OC1CCOC1=O)c1cccc(S(=O)(=O)Nc2ccc(F)cc2)c1", "note": "(stereo unspecified)", "inhibition": "-4.8% (inactive)"}
{"smiles": "O=c1cc(CSc2ccc(Cl)cc2)nc(N2CCOCC2)[nH]1", "inhibition": "-3.7% (inactive)"}
{"smiles": "CCc1ccc(Oc2nc([N+](=O)[O-])nn2C)cc1", "inhibition": "-9.5% (inactive)"}
{"smiles": "O=C(O)Cc1sc(-c2ccccc2)nc1-c1cccs1", "inhibition": "6.8% (inactive)"}
{"smiles": "CCCC(=O)Nc1ccc(C(=O)N/N=C/c2ccc[nH]2)cc1", "inhibition": "-1.8% (inactive)"}
{"smiles": "Cc1cc(C(=O)N/N=C\\C(Br)=C\\c2ccccc2)c(C)o1", "inhibition": "22.6% (inactive)"}
{"smiles": "Cc1nn2cc(-c3ccc(Cl)cc3)cnc2c1Br", "inhibition": "7.5% (inactive)"}
{"smiles": "Cc1cccc(/C(N)=N/OC(=O)c2ccccc2Cl)c1", "inhibition": "89.7% (active)"}
{"smiles": "Cc1ccc2nc(-c3ccc(SCC(=O)Nc4cc(C)on4)nc3)[nH]c2c1", "inhibition": "73.4% (active)"}
{"smiles": "CCOc1ccc(N=Cc2c(O)n(-c3cccc(C)n3)c(=O)c3ccccc23)cc1", "inhibition": "-1% (inactive)"}
{"smiles": "CC(NC(=S)NC1CCCCC1)C(c1ccccc1)N1CCOCC1", "note": "(stereo unspecified)", "inhibition": "-6% (inactive)"}
{"smiles": "O=C(CSc1ccccc1)Nc1ccc(C(=O)Nc2cccc(O)c2)cc1", "inhibition": "1.9% (inactive)"}
{"smiles": "Cc1nnc(SCC(=O)NNC(=O)c2ccc(Cl)cc2)n1CC1CCCO1", "note": "(stereo unspecified)", "inhibition": "-8.3% (inactive)"}
{"smiles": "COC(=O)CSc1nccc(-c2cccs2)n1", "inhibition": "3.7% (inactive)"}
{"smiles": "C/C(=C\\C(=O)c1ccc(Br)cc1)N1CCCCC1", "inhibition": "3.9% (inactive)"}
{"smiles": "COc1ccc(OC)c(-n2c(=S)[nH]c3cc(C(=O)N4CCCCC4)ccc3c2=O)c1", "inhibition": "-6.8% (inactive)"}
{"smiles": "NC(=O)Cc1nc2scc(-c3ccc(Cl)cc3)c2c(=O)[nH]1", "inhibition": "-1.4% (inactive)"}
{"smiles": "CCN(CC)c1ccc2oc(=O)c(C)nc2c1", "inhibition": "-3% (inactive)"}
